The text below walks through data of PubChem BioAssay (NCATS).

Test [1] in a line: qHTS of pediatric cancer cell lines to identify multiple opportunities for drug repurposing: Primary screen for SK-N-MC cells (AID 1347093). Summed up: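 Metabolically active cells were quantified by ATP-dependent luminescence (CellTiter-Glo, 15 min at room temperature) following 48 h treatment. Cells had been plated at 500-1,000 per well and settled for 5 h beforehand.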
A short description of test [2]: qHTS of pediatric cancer cell lines to identify multiple opportunities for drug repurposing: Primary screen for BT-37 cells (AID 1347094). Summed up:
(§1)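 500-1,000 cells/well; 5 h pre-incubation 37 °C/5% CO2; compound pinned; 48 h; CellTiter-Glo, 15 min RT; luminescence. MIPE 11-pt from 0.78 nM, NPC 8-pt from 0.59 nM final. Bortezomib 2.3 µM final as positive control.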

A short description of test [3]: qHTS of pediatric cancer cell lines to identify multiple opportunities for drug repurposing: Primary screen for NB-EBc1 cells (AID 1347095). Summed up: as §1
A short description of test [4]: qHTS of pediatric cancer cell lines to identify multiple opportunities for drug repurposing: Primary screen for BT-12 cells (AID 1347101). Note: nearly all actives have a fitted effect of over 25% in size. Summed up: (§2)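 Cells (500-1,000/well) rested 5 h, then received compounds for 48 h; metabolically active cells were measured by CellTiter-Glo luminescence. Final concentrations spanned up to 46 µM (MIPE, 11-point) or 0.59 nM-46 µM (NPC, 8-point) in primary screens, 11-point in follow-ups.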

Test [5] is described as follows: qHTS of pediatric cancer cell lines to identify multiple opportunities for drug repurposing: Primary screen for U-2 OS cells (AID 1347096). Note: nearly all actives have a fitted effect of over 50% in size. Summed up: (§3)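 Viability after 48 h compound treatment at 37C, 500-1,000 cells/well, read as ATP luminescence with CellTiter-Glo. Primary screens used 11-point (MIPE, 0.78 nM-46 µM) or 8-point (NPC, 0.59 nM-46 µM) final concentrations; follow-up screens used 11-point dilutions.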

Test [6] can be described thus: qHTS of pediatric cancer cell lines to identify multiple opportunities for drug repurposing: Primary screen for Saos-2 cells (AID 1347097). Note: nearly all actives have a fitted effect of over 40% in size. Summed up: as §1
A short description of test [7]: qHTS of pediatric cancer cell lines to identify multiple opportunities for drug repurposing: Primary screen for SK-N-SH cells (AID 1347098). Note: nearly all actives have a fitted effect of over 65% in size. Summed up:
as §2

Test [8] can be described thus: qHTS of pediatric cancer cell lines to identify multiple opportunities for drug repurposing: Primary screen for Rh18 cells (AID 1347102). Note: nearly all actives have a fitted effect of over 65% in size. Summed up:
as §3

A short description of test [9]: qHTS of pediatric cancer cell lines to identify multiple opportunities for drug repurposing: Primary screen for NB1643 cells (AID 1347099). Note: nearly all actives have a fitted effect of over 50% in size. Summed up:
as §1

Test [10] is described as follows: qHTS of pediatric cancer cell lines to identify multiple opportunities for drug repurposing: Primary screen for LAN-5 cells (AID 1347100). Summed up: as §3

Inconclusive results are not listed. Active and inactive are the calls of the source. Calls come from the whole dose curve; as a rule, active = well fitted curve in the direction sought with a large enough effect; inconclusive = small, poorly fitted or top-dose-only effect, or another doubt; inactive = no such curve, though single readings can be large; an effect the other way counts as inactive or inconclusive.
Potency is the fitted concentration of half-maximal effect.

Regarding `Nc1c2ccccc2nc2ccccc12`, the Potency in [1] was 11.9 µM (active); in [2], 8.71 µM (active); in test [3], 3.76 µM (active); in test [4], 12.3 µM (active).
Take `OC1(c2ccc(Cl)c(C(F)(F)F)c2)CCN(CCCC(c2ccc(F)cc2)c2ccc(F)cc2)CC1`: the Potency was 6.68 µM (active) in [1]; 11 µM (active) in test [2]; 21.1 µM (active) in test [5]; 11.9 µM (active) in [6]; 24.4 µM (active) in test [7]; 21.9 µM (active) in test [4]. The Potency in test [8] was 23.7 µM (active).
Regarding `COc1cc(S(N)(=O)=O)cc(C(=O)O)c1OC`, the Potency entry in [1], in test [2], in test [5], in test [6], in [7] and in test [9] was “inactive” throughout. Besides, the Potency result in test [10], in test [4] and in test [8] was “inactive” throughout.
`Fc1ccc(C(c2ccc(F)cc2)N2CCNCC2)cc1`: the Potency result in test [1], in test [2], in test [5], in [6], in test [7] and in test [10] was “inactive” each time. The Potency result in [4] and in [8] was “inactive” in each case.
Take `N#CSCC(=O)O`: the Potency result in [1], in test [2], in test [5], in test [6], in [7] and in [9] was “inactive” each time. Also, the Potency entry in [4] and in test [8] was “inactive” in each case.
On to `CCCCCCCCCCCC[N+](C)(C)Cc1ccccc1`, for which the Potency in test [1] is 2.66 µM (active); in [2] it was 15.5 µM (active); in [6] it was 4.73 µM (active); in test [7], 15.4 µM (active); in [9], 6.68 µM (active); in test [8], 2.11 µM (active). For the same molecule, the Potency entry in test [3] and in [10] was “inactive” throughout.
With `N#Cc1cc(NC(=O)C(=O)O)c(Cl)c(NC(=O)C(=O)O)c1`, the Potency entry in [1], in test [2], in [5], in test [6], in [7] and in test [9] was “inactive” each time. Moreover, the Potency result in test [10], in [4] and in test [8] was “inactive” throughout.
As for `Cc1cc(=O)oc2cc(O[C@@H]3SC[C@@H](O)[C@H](O)[C@H]3O)ccc12`, the Potency entry in test [1], in test [2], in [5], in test [6], in test [7] and in test [9] was “inactive” in each case. Moreover, the Potency entry in [10], in test [4] and in [8] was “inactive” each time.
For `CCOC(=O)[C@H](CCc1ccccc1)N[C@@H](C)C(=O)N(CC(=O)O)C1Cc2ccccc2C1`, the Potency result in test [1], in test [2], in test [3], in [6], in test [9] and in test [8] was “inactive” throughout.
For the molecule `CO[C@@H]1[C@@H](O[C@@H]2O[C@H](C)[C@@H](O[C@H]3C[C@@](C)(O)[C@@H](O)[C@H](C)O3)[C@H](N(C)C)[C@H]2O)[C@@H](CC=O)C[C@@H](C)[C@@H](O[C@@H]2CC[C@H](N(C)C)[C@@H](C)O2)/C=C/C=C/C[C@@H](C)OC(=O)C[C@H]1OC(C)=O`, the Potency entry in [1], in test [2], in test [3], in test [6], in test [9] and in test [10] was “inactive” throughout. The Potency entry in test [8] is “inactive”.
On to `CN(C)CCN(Cc1ccsc1)c1ccccn1`, for which the Potency result in test [1], in test [2], in test [5], in test [6], in test [9] and in test [4] was “inactive” in each case. Moreover, the Potency entry in test [8] is “inactive”. Moreover, the Potency in test [10] was 0.001 µM (active).
Consider `OC1(c2ccc(Cl)cc2)CCNCC1`, for which the Potency result in test [1], in test [2], in test [5], in [6], in [7] and in [9] was “inactive” in each case. Also, the Potency entry in test [10], in test [4] and in test [8] was “inactive” throughout.
For `CCCCC(O)/C=C(C)/C=C/C=C/C(=O)N1CCCC1=O` (centres undefined), the Potency entry in test [1], in [2], in [5], in test [6], in test [7] and in [9] was “inactive” in each case. The Potency result in [10] and in test [8] was “inactive” throughout.
As for `C1N2CN3CN1CN(C2)C3`, the Potency result in test [1], in [2], in [3], in [6], in test [9] and in test [10] was “inactive” throughout. Besides, the Potency entry in test [4] and in test [8] was “inactive” in each case.
As for `CCOc1c(N2CCOCC2)cnn(C)c1=O`, the Potency entry in test [1], in test [2], in test [3], in test [6], in [7] and in [9] was “inactive” in each case. Also, the Potency entry in test [4] and in test [8] was “inactive” in each case.
Regarding `CCCC(=O)Nc1ccc(O)c(C(C)=O)c1`, the Potency entry in test [1], in test [2], in [5], in test [6], in test [7] and in test [9] was “inactive” in each case. The Potency result in test [10], in test [4] and in test [8] was “inactive” each time.
Take `Cc1nc2n(c(=O)c1CCN1CCC(C(=O)c3ccc(F)cc3)CC1)CCS2`: the Potency entry in [1], in test [2], in test [3], in test [6], in test [7] and in test [9] was “inactive” each time. The Potency entry in test [10] and in test [8] was “inactive” throughout.
As for `CN1CC[C@H](c2c(O)cc(O)c3c(=O)cc(-c4ccccc4Cl)oc23)[C@H](O)C1`, the Potency was 0.266 µM (active) in test [1], 0.347 µM (active) in test [2], 0.133 µM (active) in test [3] and 0.276 µM (active) in test [4].
For `COC(=O)/C=C\C(=O)OC`, the Potency result in test [1], in test [2], in test [5], in test [6], in test [7] and in test [9] was “inactive” in each case. Besides, the Potency entry in test [10], in [4] and in [8] was “inactive” in each case.
As for `CN=C(N)NC(=O)Nc1c(C)cccc1C`, the Potency result in test [1], in [3], in [5], in test [6], in test [7] and in test [9] was “inactive” in each case. For the same molecule, the Potency entry in [10], in test [4] and in test [8] was “inactive” throughout.
In the case of `N=C(N)c1ccc(OCCCOc2ccc(C(=N)N)cc2)cc1`, the Potency entry in [1], in test [3], in [5], in [6], in test [9] and in [10] was “inactive” throughout. Further, the Potency result in [8] is “inactive”. In [4], the Potency is 2.19 µM (active).
With `CO/N=C(/C(=O)N[C@@H]1C(=O)N2C(C(=O)OCOC(=O)C(C)(C)C)=C(C)CS[C@H]12)c1csc(N)n1`, in test [1], the Potency was 26.6 µM (active). Also, the Potency result in test [3], in test [5], in [6], in [7], in [9] and in test [10] was “inactive” each time. The Potency entry in test [4] and in test [8] was “inactive” throughout.
As to `O=C(Nc1ccc(S(=O)(=O)N2CCOCC2)cc1)c1cc(Cl)ccc1NS(=O)(=O)c1ccc(Cl)s1`, the Potency in test [1] was 18.8 µM (active). Moreover, the Potency entry in test [2], in [5], in test [7], in test [9], in test [10] and in [4] was “inactive” in each case. Besides, the Potency result in [8] is “inactive”.
For the molecule `CN1[C@@H]2CC[C@H]1CC(NC(=O)n1c(=O)[nH]c3ccccc31)C2` (some centres undefined), the Potency entry in test [1], in [3], in test [5], in test [6], in test [7] and in test [4] was “inactive” throughout. Further, in [8], the Potency entry is “inactive”.
In the case of `CCOC(=O)c1ccc(OCCN2C[C@H](O)[C@@H](O)[C@H](O)[C@H]2CO)cc1`, the Potency entry in [1], in test [2], in test [5], in [7], in test [9] and in [10] was “inactive” each time. In addition, the Potency entry in test [4] and in [8] was “inactive” each time.
With `C/C(=C1\CCOC(=O)S1)N(C=O)Cc1cnc(C)nc1N`, the Potency entry in test [1], in test [3], in test [5], in test [6], in [7] and in [9] was “inactive” in each case. In addition, the Potency entry in test [4] and in [8] was “inactive” in each case.
In the case of `OCc1c[nH]c2ccccc12`, the Potency in test [1] is 21.7 µM (active). Moreover, the Potency result in test [2] and in [8] was “inactive” each time.
Take `COC(=O)c1cc(Cl)ccc1NS(=O)(=O)C(F)(F)F`: the Potency result in test [1], in [3], in test [5], in [6], in [9] and in test [10] was “inactive” each time. Also, the Potency result in test [4] and in [8] was “inactive” each time.
